Test results reported in PubChem BioAssay AID504866 (Johns Hopkins Ion Channel Center, 2011).

What follows are molecules tested against Short transient receptor potential channel 4 (Mus musculus) (UniProt Q9QUQ5) (assay: TRPC4 channel inhibition, specificity check, SAR follow-up, selectivity assay for TRPC6 selective inhibitor project, cell-based, HEK293 TRPC4/mu-opioid, concentration-response, set 2 (AID 504866)). Conditions: DAMGO, membrane potential dye; series mostly up to 20 µM; ratio, lower = inhibition: at the top concentration;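 active = compound cutting the TRPC4 channel signal by more than 30% at some tested dose, with a fitted dose response curve; inactive = no inhibition at any dose, or no curve fitted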.
Sequence of Short transient receptor potential channel 4 (Mus musculus) (Q9QUQ5 whole entry, looked up): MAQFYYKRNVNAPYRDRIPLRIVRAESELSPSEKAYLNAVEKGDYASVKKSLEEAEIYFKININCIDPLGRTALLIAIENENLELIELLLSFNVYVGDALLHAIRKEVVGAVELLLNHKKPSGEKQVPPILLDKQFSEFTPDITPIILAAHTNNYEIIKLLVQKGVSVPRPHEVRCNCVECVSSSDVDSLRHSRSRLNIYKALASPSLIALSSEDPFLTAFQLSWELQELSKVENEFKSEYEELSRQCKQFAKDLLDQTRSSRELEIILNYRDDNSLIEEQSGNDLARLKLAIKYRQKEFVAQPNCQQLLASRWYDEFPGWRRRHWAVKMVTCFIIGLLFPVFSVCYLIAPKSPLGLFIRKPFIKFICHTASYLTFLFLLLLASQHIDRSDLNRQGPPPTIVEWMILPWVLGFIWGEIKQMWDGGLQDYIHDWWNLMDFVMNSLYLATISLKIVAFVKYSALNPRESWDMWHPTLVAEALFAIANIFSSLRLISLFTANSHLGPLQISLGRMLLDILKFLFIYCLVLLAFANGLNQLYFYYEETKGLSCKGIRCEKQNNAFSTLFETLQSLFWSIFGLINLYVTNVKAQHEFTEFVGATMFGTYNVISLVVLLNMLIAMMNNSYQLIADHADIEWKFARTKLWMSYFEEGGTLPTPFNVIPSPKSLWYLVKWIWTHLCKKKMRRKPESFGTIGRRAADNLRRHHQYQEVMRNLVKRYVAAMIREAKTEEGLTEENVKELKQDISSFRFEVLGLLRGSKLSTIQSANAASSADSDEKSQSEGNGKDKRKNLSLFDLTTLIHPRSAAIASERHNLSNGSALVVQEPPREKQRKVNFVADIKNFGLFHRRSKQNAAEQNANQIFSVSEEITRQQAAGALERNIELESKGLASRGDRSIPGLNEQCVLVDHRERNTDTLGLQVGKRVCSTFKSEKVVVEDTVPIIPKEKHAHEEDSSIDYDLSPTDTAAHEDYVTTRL

ratio, lower = inhibition, inactive:
CN1CCC(N2CCN(Cc3ccc4nsnc4c3)CC2CCO)CC1 (stereo unspecified) 51
OCCC1CN(Cc2ccc3nsnc3c2)CCN1C1CCCC1 (stereo unspecified) 28.4
Cc1ccc(C)c(N2CCN(C(=O)c3ccc4nsnc4c3)CC2)c1 39.7
CC(C)CN1CCN(Cc2ccc3nsnc3c2)CC1CCO (stereo unspecified) 39
O=S(=O)(Cc1cc(N2CCOCC2)nc(-c2ccccn2)n1)c1ccccc1 47.2
CC(C)N1CCC(N2CCN(Cc3ccc4nsnc4c3)CC2CCO)CC1 (stereo unspecified) 43
OCCC1CN(Cc2ccc3nsnc3c2)CCN1CCCc1ccccc1 (stereo unspecified) 10.8
Cc1ccccc1CN1CCN(Cc2ccc3nsnc3c2)CC1CCO (stereo unspecified) 24.7
CSCc1cc(N(C)c2ccccc2)nc(-c2ccccn2)n1 34
Clc1ccc(SCc2cc(N3CCCCC3)nc(-c3ccccn3)n2)cc1 46.9
CSCc1cc(N2CCOCC2)nc(-c2ccccn2)n1 49.2
CN1CCN(Cc2ccc3nsnc3c2)CC1CCO (stereo unspecified) 52.5
O=S(=O)(Cc1cc(N2CCN(c3ccccc3)CC2)nc(-c2ccccn2)n1)c1ccccc1 44.3
Cc1cccc(CN2CCN(Cc3ccc4nsnc4c3)CC2CCO)n1 (stereo unspecified) 30.4
CC(C)CCN1CCN(Cc2ccc3nsnc3c2)CC1CCO (stereo unspecified) 31.2
CC(C)N1CCN(Cc2ccc3nsnc3c2)CC1CCO (stereo unspecified) 46.1
